# From PubChem BioAssay (Tox21)
# “And” between values parts separate entries of the source, which are not always exact repeats. Identical values can stand only once. Results filed as inconclusive are left out. Where a call stands in place of a potency, no number is given. The source made the active and inactive calls. Unless noted, the call rests on the fitted dose curve; in most records, active means well fitted curve in the direction sought with a large enough effect in the repeat runs; inconclusive means weak or mixed curves; inactive means no such curve, though single readings can be large; an effect the other way counts as inactive or inconclusive.
# What was measured:
# [1] = qHTS assay to identify small molecule agonists of the RXR signaling pathway - cell viability counter screen (AID 1159529); further: nearly all actives have a fitted effect of over 50% in size; further: potency means the concentration at half of the fitted maximal effect
# Summary of the method: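 CellTiter-Glo luminescence gave viability in the wells also read for beta-lactamase. Cells (RXR-alpha-UAS-bla HEK 293T, 2% charcoal-stripped FBS medium) had 5 hr plating, then 16 hr compound exposure at 37 C; tetraoctyl ammonium bromide served as positive control.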
# [2] = qHTS assay to identify small molecule antagonists of the retinoid acid receptor (RAR) signaling pathway - cell viability counter screen (AID 1159551); further: nearly all actives have a fitted effect of over 35% in size; further: potency means the concentration at half of the fitted maximal effect
# Summary of the method: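 ATP-based viability, C3RL4 cells, 6 h at 37 C with 1 uM final retinol co-added after compound; luminescence read 30 min post CellTiter-Glo, RT.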
# [3] = qHTS assay to identify small molecule antagonists of the retinoic acid receptor (RAR) signaling pathway (AID 1159552; further: nearly all actives have a fitted effect of over 50% in size; further: potency means the concentration at half of the fitted maximal effect)
# Summary of the method: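 Luminescent RARE reporter read-out in C3RL4 cells: 6 hr co-treatment at 37 C of test compounds with retinol at 1 uM final. Cells plated overnight beforehand; luciferase reagent incubated 30 min at room temperature before reading.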
# [4] = qHTS assay to identify small molecule agonists of the retinoic acid receptor (RAR) signaling pathway (AID 1159553); settings: C3RL4 RARE luciferase reporter, agonist, 6 h; activation: at 73.3 µM (top of the series) unless noted; further: potency means the concentration at half of the fitted maximal effect
# Summary of the method: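 Quantitative high-throughput format: the Tox21 10K library was tested on C3RL4 RARE-luciferase cells for 6 hr at 37 C and 5% CO2, with luminescence measured after a 30 min room-temperature reagent step.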
# [5] = qHTS assay to identify small molecule antagonists of the estrogen related receptor (ERR) signaling pathway from Tox21 library - cell viability counter screen (AID 1224834); further: nearly all actives have a fitted effect of over 30% in size; further: potency means the concentration at half of the fitted maximal effect
# Summary of the method: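 Compounds in DMSO were pinned onto ERR cells that had been incubated for 6 h, and the plates were held at 37 C for 17.5 h. CellTiter-Fluor reagent was then added and fluorescence was measured after 30 min.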
# [6] = molecular target: Luciferin 4-monooxygenase (Photinus pyralis) (UniProt P08659); assay: qHTS assay to identify small molecule inhibitors of firefly luciferase (AID 1224835); further: nearly all actives have a fitted effect of over 25% in size; further: potency means the concentration at half of the fitted maximal effect
# Sequence of Luciferin 4-monooxygenase (Photinus pyralis) (P08659 whole entry, looked up): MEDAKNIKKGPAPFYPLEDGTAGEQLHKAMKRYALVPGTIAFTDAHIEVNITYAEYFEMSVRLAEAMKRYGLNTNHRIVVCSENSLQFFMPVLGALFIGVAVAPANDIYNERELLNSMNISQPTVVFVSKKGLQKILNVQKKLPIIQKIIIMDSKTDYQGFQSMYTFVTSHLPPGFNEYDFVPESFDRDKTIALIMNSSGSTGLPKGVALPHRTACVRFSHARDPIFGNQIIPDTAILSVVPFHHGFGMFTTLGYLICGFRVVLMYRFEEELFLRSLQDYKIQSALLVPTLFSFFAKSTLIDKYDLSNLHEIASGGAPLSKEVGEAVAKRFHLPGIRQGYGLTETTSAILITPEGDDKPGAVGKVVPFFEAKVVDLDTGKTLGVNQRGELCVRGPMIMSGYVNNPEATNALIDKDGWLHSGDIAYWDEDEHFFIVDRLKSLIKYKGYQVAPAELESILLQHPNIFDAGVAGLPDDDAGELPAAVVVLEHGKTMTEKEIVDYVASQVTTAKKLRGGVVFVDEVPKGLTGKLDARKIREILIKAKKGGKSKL
# Summary of the method: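 Biochemical qHTS: compounds run as interplate titrations against purified firefly enzyme, with D-luciferin and ATP each at its KM concentration. Light output recorded by CCD imaging.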
# [7] = qHTS assay to identify small molecule agonists of the constitutive androstane receptor (CAR) signaling pathway - cell viability counter screen (AID 1224836); further: nearly all actives have a fitted effect of over 45% in size; further: potency means the concentration at half of the fitted maximal effect
# Summary of the method: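 Cell viability multiplexed with the CAR agonist screen: CellTiter-Fluor fluorescence after 23 hr at 37 C. HepG2-CYP2B6-hCAR cells got compounds at 15 concentrations with PK11195 at 0.75 uM final.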
# [8] = qHTS assay to identify small molecule antagonists of the constitutive androstane receptor (CAR) signaling pathway - cell viability counter screen (AID 1224837); further: nearly all actives have a fitted effect of over 45% in size; further: potency means the concentration at half of the fitted maximal effect
# Summary of the method: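 Cells are seeded, rested 4 hr at 37 C/5% CO2, dosed with compound (15-point series) and 50 nM CITCO, incubated a further 23 hr, and then CellTiter-Fluor reagent is added before fluorescence is read. The line is HepG2 with stable hCAR and CYP2B6-2.2kb.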
# [9] = molecular target: Nuclear receptor subfamily 1 group I member 3 (Homo sapiens) (UniProt Q14994); assay: qHTS assay to identify small molecule antagonists of the constitutive androstane receptor (CAR) signaling pathway (AID 1224838);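 further: HepG2 cells stably expressing hCAR with CYP2B6 luciferase reporter stimulated by CITCO; nearly all actives have a fitted effect of over 40% in size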; further: potency means the concentration at half of the fitted maximal effect
# Sequence of Nuclear receptor subfamily 1 group I member 3 (Homo sapiens) (Q14994 whole entry, looked up): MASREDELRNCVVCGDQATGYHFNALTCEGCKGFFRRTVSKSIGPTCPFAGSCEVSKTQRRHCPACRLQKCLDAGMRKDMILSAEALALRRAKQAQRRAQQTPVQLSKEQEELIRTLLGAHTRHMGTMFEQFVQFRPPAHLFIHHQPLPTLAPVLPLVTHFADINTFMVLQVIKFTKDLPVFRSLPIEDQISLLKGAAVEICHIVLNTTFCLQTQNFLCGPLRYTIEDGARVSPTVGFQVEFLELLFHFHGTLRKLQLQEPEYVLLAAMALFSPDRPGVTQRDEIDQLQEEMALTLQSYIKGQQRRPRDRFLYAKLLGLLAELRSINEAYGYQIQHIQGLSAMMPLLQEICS
# Summary of the method: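 Luminescence from a CYP2B6-2.2kb promoter reporter in hCAR-expressing HepG2 cells reflects CAR signaling. Cells received compounds at 15 concentrations and 50 nM CITCO (final), then incubated 24 h at 37 C/5% CO2.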
# [10] = molecular target: Nuclear receptor subfamily 1 group I member 3 (Homo sapiens) (UniProt Q14994); assay: qHTS assay to identify small molecule agonists of the constitutive androstane receptor (CAR) signaling pathway (AID 1224839); further: nearly all actives have a fitted effect of over 15% in size; further: potency means the concentration at half of the fitted maximal effect;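 on activation: HepG2 cells stably carrying human CAR and a CYP2B6 luciferase reporter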
# Summary of the method: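 Luminescent ONE-Glo read-out after 24 hr, 37 C exposure of double-stable HepG2-CYP2B6-hCAR reporter cells to a 15-point compound series, in the presence of 0.75 uM PK11195 (final).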
# [11] = qHTS assay to identify small molecule antagonists of the estrogen related receptor signaling pathway with the pleiotropic PPARgamma coactivator (PGC) from Tox21 10K library - cell viability counter screen (AID 1224840; active means well fitted cell-killing curve with a large enough effect in the repeat runs, not every such curve was filed as active; further: nearly all actives have a fitted effect of over 40% in size; further: potency means the concentration at half of the fitted maximal effect)
# Summary of the method: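 Cell viability is measured by CellTiter-Fluor fluorescence in PGC/ERR cells that receive compounds after a 6-hour attachment period and are then incubated 17.5 hours at 37 C.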
# [12] = qHTS assay to identify small molecule antagonists of the estrogen related receptor signaling pathway with the pleiotropic PPARgamma coactivator (PGC) from Tox21 10K library (AID 1224841; call rule not given here; further: actives are mostly falling curves and most rising ones were filed inactive; nearly all actives have a fitted effect of over 50% in size; further: potency means the concentration at half of the fitted maximal effect)
# Summary of the method: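 Cells stably carrying the PGC/ERR reporter, seeded at 2,000 per well, received pin-transferred compounds 6 h post-plating. Exposure lasted 18 h at 37 C. Signal: One-Glo luminescence.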
# [13] = qHTS assay to identify small molecule agonists of the estrogen related receptor signaling pathway with the pleiotropic PPARgamma coactivator (PGC) from Tox21 10K library (AID 1224842); further: nearly all actives have a fitted effect of over 15% in size
# Summary of the method: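 PGC/ERR reporter cell line, 2,000 cells per well, incubated 6 h at 37 C before 23 nL compound in DMSO was added. After 18 h at 37 C, One-Glo luminescence read following 30 min at room temperature.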
# [14] = molecular target: Thyrotropin receptor (Homo sapiens) (UniProt P16473); assay: qHTS assay to identify small molecule agonists of the thyroid stimulating hormone receptor (TSHR) signaling pathway (AID 1224843; calls by dose curve; further: nearly all actives have a fitted effect of over 45% in size; further: potency means the concentration at half of the fitted maximal effect)
# Sequence of Thyrotropin receptor (Homo sapiens) (P16473 whole entry, looked up): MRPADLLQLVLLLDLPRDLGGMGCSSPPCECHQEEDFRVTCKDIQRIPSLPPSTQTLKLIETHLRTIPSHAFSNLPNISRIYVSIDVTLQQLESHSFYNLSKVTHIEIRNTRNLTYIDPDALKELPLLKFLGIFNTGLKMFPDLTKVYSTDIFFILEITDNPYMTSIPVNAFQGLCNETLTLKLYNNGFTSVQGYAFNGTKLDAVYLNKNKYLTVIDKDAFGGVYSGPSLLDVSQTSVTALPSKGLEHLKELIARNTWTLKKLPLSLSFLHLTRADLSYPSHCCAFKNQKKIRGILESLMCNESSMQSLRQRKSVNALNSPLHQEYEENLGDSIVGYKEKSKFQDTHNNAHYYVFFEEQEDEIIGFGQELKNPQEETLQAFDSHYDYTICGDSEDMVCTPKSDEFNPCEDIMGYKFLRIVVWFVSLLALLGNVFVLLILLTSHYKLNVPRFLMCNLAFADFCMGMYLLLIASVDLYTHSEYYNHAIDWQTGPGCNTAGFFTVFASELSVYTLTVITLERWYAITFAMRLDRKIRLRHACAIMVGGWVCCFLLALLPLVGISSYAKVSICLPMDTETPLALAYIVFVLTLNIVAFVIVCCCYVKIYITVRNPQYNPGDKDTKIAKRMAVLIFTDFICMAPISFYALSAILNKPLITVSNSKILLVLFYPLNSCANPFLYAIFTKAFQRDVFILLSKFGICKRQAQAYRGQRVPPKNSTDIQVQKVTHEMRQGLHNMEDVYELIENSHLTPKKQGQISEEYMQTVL
# Summary of the method: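 HEK293/TSHR, 800 cells/well; cpd 30 min RT; add cAMP-d2 + anti-cAMP-cryptate, 1 h RT; fluorescence read on plate reader. 15-pt titration, n=3.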
Structure (SMILES),Potency [1],Potency [2],Potency [3],Potency [4],Potency [5],Potency [6],Potency [7],Potency [8],Potency [9],Potency [10],Potency [11],Potency [12],Potency [13],Potency [14]
CCOP(=O)(OCC)OCC,inactive,inactive,inactive,inactive,inactive,inactive,inactive,inactive,inactive,inactive,inactive,inactive,inactive,inactive
ClCC(Cl)CCl,inactive,inactive,inactive,inactive,inactive,inactive,inactive,inactive,inactive,inactive,inactive,inactive,inactive,inactive
O=C1Nc2ccc(Cl)cc2C(c2ccccc2)=NC1O (stereo not given),inactive,inactive,inactive,inactive,inactive,inactive,inactive,inactive,inactive,inactive,inactive,inactive,inactive,inactive
Nc1ccc2ccccc2c1,inactive,inactive,inactive,33.2 µM (active),inactive,inactive,inactive,inactive,inactive,52.6 µM (active) and 48.6 µM (active),inactive,inactive,inactive,
CC(C)(c1ccccc1)c1ccc(O)c(C(C)(C)c2ccccc2)c1,13.7 µM (active) and 15.5 µM (active),54 µM (active) and 61.1 µM (active),27.1 µM (active) and 27.3 µM (active),,54 µM (active) and 54.5 µM (active),inactive,,,,7.7 µM (active),54 µM (active) and 54.5 µM (active),48.1 µM (active),inactive,54.5 µM (active)
CNC(=O)Oc1cccc2c1OC(C)(C)C2,inactive,inactive,inactive,inactive,inactive,inactive,inactive,inactive,,inactive,inactive,inactive,inactive,inactive
CCCCCCCC[N+](C)(CCCCCCCC)CCCCCCCC,346 nM (active) and 15.5 µM (active) and 6.16 µM (active),27.3 µM (active) and 61.2 µM (active),4.85 µM (active) and 9.7 µM (active) and 13.7 µM (active),,17.2 µM (active) and 1.72 µM (active) and 21.7 µM (active),inactive,17.2 µM (active) and 7.7 µM (active) and 48.6 µM (active),19.3 µM (active) and 13.7 µM (active) and 17.2 µM (active),17.2 µM (active) and 15.4 µM (active),inactive,9.67 µM (active) and 1.37 µM (active) and 13.7 µM (active),,,
CS(=O)(=O)NC(=O)c1cc(Oc2ccc(C(F)(F)F)cc2Cl)ccc1[N+](=O)[O-],inactive,inactive,inactive,inactive,inactive,inactive,inactive,inactive,,,inactive,,,inactive
O=C1C(Cl)=C(Cl)C(=O)c2ccccc21,12.3 µM (active) and 17.4 µM (active),21.8 µM (active) and 24.3 µM (active),21.8 µM (active) and 19.3 µM (active),,61.3 µM (active) and 54.5 µM (active),5.66 µM (active) and 5.64 µM (active),inactive,inactive,,,inactive,34.5 µM (active) and 19.3 µM (active),inactive,
CC(C)COC(=O)c1ccccc1C(=O)OCC(C)C,inactive,inactive,inactive,inactive,inactive,inactive,inactive,inactive,,,inactive,,,inactive
CCCCCCCCCCCCCl,inactive,inactive,inactive,inactive,inactive,inactive,inactive,inactive,,,inactive,,,inactive
CC(C)(O)C#N,inactive,inactive,inactive,inactive,inactive,inactive,inactive,inactive,,inactive,inactive,,,inactive
CC1CC(=O)O1 (stereo not given),inactive,inactive,inactive,inactive,inactive,inactive,inactive,inactive,,,inactive,,,inactive
CN(C)P(=O)(N(C)C)N(C)C,inactive,inactive,inactive,inactive,inactive,inactive,inactive,inactive,,,inactive,inactive,inactive,inactive
C[N+](C)(C)C,inactive,inactive,,inactive,inactive,inactive,inactive,inactive,inactive,inactive,inactive,,,inactive
O=NN1CCOCC1,inactive,inactive,inactive,inactive,inactive,inactive,inactive,inactive,,,inactive,,,inactive
COP(=S)(OC)SCn1nnc2ccccc2c1=O,inactive,inactive,60 µM (active),,,39.1 µM (active) and 39.9 µM (active),inactive,inactive,,,inactive,61.1 µM (active),inactive,inactive
CN(C)c1ccccc1,inactive,inactive,inactive,inactive,inactive,inactive,inactive,inactive,,,inactive,inactive,inactive,inactive
Nc1ncn[nH]1,inactive,inactive,inactive,inactive,inactive,inactive,inactive,inactive,,inactive,inactive,,,inactive
